Most compounds without a hit are left out; they make up all but 10% or so of the library.
KB-V1 cytotox: qHTS assay for MDR1-selective chemotherapeutics: Primary screen using the drug-selected MDR subline cells KB-V1 | KB-V1 MDR cells viability, CellTiter-Glo, 72 h | Potency, µM (doses to about 46.1 µM), most hits filed as cytotoxic | 3.4% of 400,000 active | AID 1347076, 2019; note: nearly all actives have a fitted effect of over 60% in size
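qHTS viability screen in drug-selected KB-V1 MDR cells: 72 h compound treatment at 37 degrees C, ATP luminescence end point.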
Gal4-VP16 FLuc: VP16 counterscreen qHTS for inhibitors of ROR gamma transcriptional activity | Drosophila S2 Gal4-VP16 UAS-luciferase, luminescence, 20 h | Potency, µM (series often up to 53.6 µM), most hits filed as inhibitors | 3.5% of 310,000 active;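 note: Gal4-VP16 expression switched on by copper sulfate through the metallothionein promoter; nearly all actives have a fitted effect of over 50% in size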
MCF10A rereplic: A quantitative high throughput screen for small molecules that induce DNA re-replication in MCF 10a normal breast cells. MCF 10A DNA re-replication, Hoechst nuclear intensity, 48 h. Potency, µM (series often up to 46.1 µM), usual class: activators. 2.9% of 350,000 active. AID 624296, 2012; note: nearly all actives have a fitted effect of over 50% in size
KB-3-1 cytotox: qHTS assay for MDR1-selective chemotherapeutics: Primary screen using the parental adenocarcinoma cell KB-3-1. KB-3-1 viability, CellTiter-Glo ATP luminescence, 72 h. AID 1347075, 2019. Potency, µM (highest dose often 46.1 µM), most hits filed as cytotoxic. 1.4% of 400,000 active; note: nearly all actives have a fitted effect of over 60% in size
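Cells are dispensed, compounds pinned in, plates held at 37 °C for 72 h, then CellTiter-Glo is added and luminescence read after 10 minutes. Cell line: parental KB-3-1 in phenol-red-free DMEM, 10% FBS.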
SW480 rereplic: A quantitative high throughput screen for small molecules that induce DNA re-replication in SW480 colon adenocarcinoma cells; Potency, µM (top dose mostly 46.1 µM), usual class: activators; AID 624297, 2012; 1.8% of 340,000 active; SW480 DNA re-replication, Hoechst DNA content imaging, 48 h; note: nearly all actives have a fitted effect of over 55% in size
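DNA re-replication was detected as more nuclei of elevated Hoechst intensity after 48 hr exposure to compound (23 nL pinned per well of 250 cells).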
RORgamma inh: qHTS for inhibitors of ROR gamma transcriptional activity. Drosophila S2 Gal4-RORgamma UAS-luciferase reporter, 20 h. Potency, µM (series often up to 53.6 µM), hits mostly inhibitors. AID 2551, 2010. Nuclear receptor ROR-gamma (Mus musculus), P51450. 5.4% of 310,000 active; note: nearly all actives have a fitted effect of over 60% in size
Target sequence (P51450 whole entry, looked up, the tested form may be a part): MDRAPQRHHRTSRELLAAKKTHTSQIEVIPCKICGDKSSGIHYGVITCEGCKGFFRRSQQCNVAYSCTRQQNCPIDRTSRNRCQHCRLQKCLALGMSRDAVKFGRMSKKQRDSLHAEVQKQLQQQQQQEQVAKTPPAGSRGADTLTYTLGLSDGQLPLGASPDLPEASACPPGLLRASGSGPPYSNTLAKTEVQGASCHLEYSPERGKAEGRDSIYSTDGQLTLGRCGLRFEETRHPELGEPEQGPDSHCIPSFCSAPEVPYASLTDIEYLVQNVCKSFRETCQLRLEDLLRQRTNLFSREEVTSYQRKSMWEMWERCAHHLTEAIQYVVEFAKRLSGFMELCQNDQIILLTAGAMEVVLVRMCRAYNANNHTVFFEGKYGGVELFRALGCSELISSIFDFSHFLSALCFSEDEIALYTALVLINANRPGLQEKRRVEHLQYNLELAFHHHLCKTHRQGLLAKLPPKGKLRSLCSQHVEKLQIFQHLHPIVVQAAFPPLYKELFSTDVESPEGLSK
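Schneider cells (Drosophila), stable Gal4 DBD–ROR gamma + UAS-luc; 1 hr cmpd preincubation; Cu2+ induction 700 uM final; 20 hr ambient; luminescence.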
A number is an active result; ! = not confirmed by another sample; [ ] = remark or other dose. Calls come from the whole dose curve; as a rule, active = well fitted curve in the direction sought with a large enough effect; inconclusive = small, poorly fitted or top-dose-only effect, or another doubt; inactive = no such curve, though single readings can be large; an effect the other way counts as inactive or inconclusive.

Results for COc1ccc(C(=O)N/N=C/c2cccnc2)cc1 ?
KB-V1 cytotox: inactive; Gal4-VP16 FLuc: inactive; MCF10A rereplic: inactive; KB-3-1 cytotox: inactive; SW480 rereplic: inactive; RORgamma inh: inactive

How did COc1ccccc1N1CCN(C(=O)c2nn(-c3ccc(C)cc3)c(=O)n(C)c2=O)CC1 do in these assays?
KB-V1 cytotox: inactive; KB-3-1 cytotox: inactive

What do the screens show for `OCCCCNCc1ccc(OCc2ccc(Cl)cc2Cl)cc1`?
KB-V1 cytotox: inactive; Gal4-VP16 FLuc: inactive; MCF10A rereplic: inactive; KB-3-1 cytotox: inactive; SW480 rereplic: inactive; RORgamma inh: inconclusive

What do the screens show for `COc1ccc(C(=O)Nc2sc3c(c2C(=O)NCc2ccco2)CCCC3)cc1OC`?
KB-V1 cytotox: inactive; Gal4-VP16 FLuc: inactive; MCF10A rereplic: inactive; KB-3-1 cytotox: inactive; SW480 rereplic: inactive[9.22 µM]; RORgamma inh: inactive

How did Cc1ccc(NC(=O)N2CCC(C(=O)c3ccc(F)cc3)CC2)cc1 do in these assays?
KB-V1 cytotox: 23.1µM; Gal4-VP16 FLuc: inactive; MCF10A rereplic: inactive; KB-3-1 cytotox: inactive; SW480 rereplic: inactive; RORgamma inh: inactive

Results for Cc1cc(C)c2c(C)c(C(=O)NCc3ccncc3)oc2c1 ?
KB-V1 cytotox: inconclusive; Gal4-VP16 FLuc: inactive; MCF10A rereplic: inactive; KB-3-1 cytotox: inactive; SW480 rereplic: inactive; RORgamma inh: inactive

What do the screens show for `Cc1cc(C)nc(SCC(=O)Nc2ccc(S(=O)(=O)NC(C)(C)C)cc2)n1`?
KB-V1 cytotox: 21µM; Gal4-VP16 FLuc: inactive; MCF10A rereplic: inactive; KB-3-1 cytotox: inactive; SW480 rereplic: inactive; RORgamma inh: inactive

Results for Cc1cc2nc(CCN(Cc3cccnc3)C(=S)Nc3ccccc3)[nH]c2cc1C ?
KB-V1 cytotox: inconclusive; Gal4-VP16 FLuc: inactive; MCF10A rereplic: 16µM; KB-3-1 cytotox: inactive; SW480 rereplic: inactive; RORgamma inh: 14µM

What do the screens show for `CCC(C)Sc1cc(-c2nc3ccccn3c2NC2CCCCC2)ccc1OC` (centres undefined)?
KB-V1 cytotox: 12µM!; MCF10A rereplic: 21µM; KB-3-1 cytotox: inconclusive; SW480 rereplic: 16µM

Results for O=C1c2cnc3nc(SCc4ccccc4)nn3c2CC2c3ccccc3CCN12 (centres undefined) ?
KB-V1 cytotox: inactive; Gal4-VP16 FLuc: inactive; MCF10A rereplic: 2.31µM; KB-3-1 cytotox: inactive; SW480 rereplic: 4.11µM; RORgamma inh: inactive

How did O=C(NCc1ccc(Cl)cc1)c1ccc(Cn2cc(C(F)(F)F)ccc2=O)cc1 do in these assays?
KB-V1 cytotox: 16µM; Gal4-VP16 FLuc: inactive; MCF10A rereplic: inactive; KB-3-1 cytotox: inactive; SW480 rereplic: inactive; RORgamma inh: inactive

How did COc1ccc2c(c1)[nH]c1c(N3CCN(Cc4ccc5c(c4)OCO5)CC3)ncnc12 do in these assays?
KB-V1 cytotox: 2.59µM; Gal4-VP16 FLuc: 10µM; MCF10A rereplic: inconclusive; KB-3-1 cytotox: inconclusive; SW480 rereplic: inactive; RORgamma inh: inconclusive

How did COc1ccc(NC(=S)NCc2ccco2)c(OC)c1 do in these assays?
KB-V1 cytotox: inactive; Gal4-VP16 FLuc: inactive; MCF10A rereplic: inactive; KB-3-1 cytotox: inactive; SW480 rereplic: inactive; RORgamma inh: 10µM

What do the screens show for `COC(=O)C1=C(C)N(Cc2ccccc2)C(=S)N[C@H]1CCc1ccccc1`?
Gal4-VP16 FLuc: inconclusive; RORgamma inh: 4.5µM

How did CC(C)(C)OC(=O)N1CCC(c2c(C(=O)NCc3ccc4c(c3)OCO4)cnn2-c2ccc(F)cc2F)CC1 do in these assays?
KB-V1 cytotox: inactive; KB-3-1 cytotox: inactive

How did COc1ccc(NC(=O)CCCS(=O)(=O)c2nc(-c3ccccc3OC)cc(C(F)(F)F)n2)c(OC)c1 do in these assays?
KB-V1 cytotox: inconclusive; KB-3-1 cytotox: inactive

How did CCOc1ccc2nc(NC(=O)c3nc(SC(C)C)ncc3Cl)sc2c1 do in these assays?
KB-V1 cytotox: inconclusive; KB-3-1 cytotox: inactive

Results for FC(F)(F)c1cccc(NC(=S)NCc2ccc(Cl)cc2)c1 ?
KB-V1 cytotox: inconclusive; Gal4-VP16 FLuc: inconclusive; MCF10A rereplic: 18µM; KB-3-1 cytotox: inconclusive; SW480 rereplic: inactive; RORgamma inh: 8.9µM

What do the screens show for `COc1cccc(OC)c1C(=O)OCC(=O)NCC1CCCCC1`?
KB-V1 cytotox: inactive; KB-3-1 cytotox: inactive

How did CC(=O)c1cc2c(cc1NS(=O)(=O)c1ccccc1)OCO2 do in these assays?
KB-V1 cytotox: inactive; Gal4-VP16 FLuc: inactive; MCF10A rereplic: inactive; KB-3-1 cytotox: inactive; SW480 rereplic: inactive; RORgamma inh: inactive

How did N#Cc1cccc(NC(=O)N2CC[C@@]3(CCCN(S(=O)(=O)c4ccccc4)C3)C2)c1 do in these assays?
Gal4-VP16 FLuc: inactive; RORgamma inh: inactive

Results for COc1ccc(C(=O)NCc2ccc3c(c2)CCN3C(=O)c2ccncc2)cc1 ?
KB-V1 cytotox: inactive; KB-3-1 cytotox: inactive

Results for CC1CCC(C(C)C)C(OC(=O)Cn2c(-c3ccccc3)[n+](C)c3ccccc32)C1 (centres undefined) ?
KB-V1 cytotox: inactive; Gal4-VP16 FLuc: 6.3µM; MCF10A rereplic: 18µM; KB-3-1 cytotox: 15µM; SW480 rereplic: 15µM; RORgamma inh: inconclusive

How did Cc1ccc2oc(C(=O)NCc3ncc(C)[nH]3)c(C)c2c1 do in these assays?
KB-V1 cytotox: inconclusive; Gal4-VP16 FLuc: inactive; MCF10A rereplic: inconclusive; KB-3-1 cytotox: 10µM; SW480 rereplic: 16µM; RORgamma inh: inactive

How did CCc1nc2ccc(C(=O)Nc3cc(-c4ccccc4)ccc3OC)cn2c1N(C)C(=O)c1cccc(OC)c1 do in these assays?
KB-V1 cytotox: inconclusive; KB-3-1 cytotox: inactive

Results for CC(=O)OCC(NC(=O)C(CCCCNC(=O)OCc1ccccc1)NC(=O)OC(C)(C)C)C1OC(n2cc(C)c(=O)[nH]c2=O)C(OC(C)=O)C1OC(C)=O (centres undefined) ?
Gal4-VP16 FLuc: inactive; RORgamma inh: inactive

What do the screens show for `COc1cc(-c2cc3nc(NCCc4ccncc4)ccn3n2)cc(OC)c1OC`?
KB-V1 cytotox: inactive; KB-3-1 cytotox: inactive

What do the screens show for `C/C(=N\NC(N)=S)c1ccc(-n2ccnc2)cc1`?
KB-V1 cytotox: inactive; Gal4-VP16 FLuc: inactive; MCF10A rereplic: inactive; KB-3-1 cytotox: inactive; SW480 rereplic: inactive; RORgamma inh: inconclusive

Results for CCCOc1ccc(-c2nc(C#N)c(N3CCC(C(N)=O)CC3)o2)cc1 ?
KB-V1 cytotox: 23µM; Gal4-VP16 FLuc: inactive; MCF10A rereplic: inconclusive; KB-3-1 cytotox: inactive; SW480 rereplic: inactive; RORgamma inh: inactive

How did COC(=O)c1nnn(-c2nonc2N)c1CN1CCc2ccccc21 do in these assays?
KB-V1 cytotox: inconclusive; Gal4-VP16 FLuc: inactive; MCF10A rereplic: inactive; KB-3-1 cytotox: 23.1µM; SW480 rereplic: inactive; RORgamma inh: inactive

What do the screens show for `COc1ccc(CN2CCN(CC(O)Cn3c4ccccc4c4ccccc43)CC2)cc1` (centres undefined)?
KB-V1 cytotox: 6.5µM; Gal4-VP16 FLuc: inconclusive; MCF10A rereplic: inconclusive; KB-3-1 cytotox: inconclusive; SW480 rereplic: inconclusive; RORgamma inh: inactive

How did CCCCNC(=O)c1ccc2c(c1)N=C(CC)c1ccccc1S2 do in these assays?
KB-V1 cytotox: 18µM; KB-3-1 cytotox: inconclusive
